Screens deposited in PubChem BioAssay by National Center for Advancing Translational Sciences (NCATS).
uPA surface inh = qHTS for Inhibitors of Cell Surface uPA Generation; cell surface uPA generation assay, qHTS; Potency, µM (series often up to 38.3 µM), inactives show top-dose activity change, negative = inhibition, actives largely listed as inhibitors; 330,000 compounds, 0.31% hits; AID 540303, 2011; active means well fitted inhibition curve with a large enough effect; inconclusive means small, poorly fitted or top-dose-only effect; inactive means no such curve, though single readings can be large or run the other way; tested in mouse RAW 264.7 cells; further: potency means the concentration at half of the fitted maximal effect; on the % scale 0 is the no-effect control and ±100 the full control effect; nearly all actives have a fitted effect of over 55% in size
TDP1 inh = qHTS Assay for Inhibitors of Tyrosyl-DNA Phosphodiesterase (TDP1); Potency, µM (titrated, usually from 130 µM), for the others: top-dose activity change, negative = inhibition, usual class: inhibitors; Tyrosyl-DNA phosphodiesterase 1 (Homo sapiens), Q9NUW8; recombinant TDP1, AlphaScreen DNA substrate cleavage; 350,000 compounds, 0.28% hits; AID 485290, 2010; further: potency means the concentration at half of the fitted maximal effect; on the % scale 0 is the no-effect control and ±100 the full control effect; nearly all actives have a fitted effect of over 40% in size
Target sequence (Q9NUW8 whole entry, looked up): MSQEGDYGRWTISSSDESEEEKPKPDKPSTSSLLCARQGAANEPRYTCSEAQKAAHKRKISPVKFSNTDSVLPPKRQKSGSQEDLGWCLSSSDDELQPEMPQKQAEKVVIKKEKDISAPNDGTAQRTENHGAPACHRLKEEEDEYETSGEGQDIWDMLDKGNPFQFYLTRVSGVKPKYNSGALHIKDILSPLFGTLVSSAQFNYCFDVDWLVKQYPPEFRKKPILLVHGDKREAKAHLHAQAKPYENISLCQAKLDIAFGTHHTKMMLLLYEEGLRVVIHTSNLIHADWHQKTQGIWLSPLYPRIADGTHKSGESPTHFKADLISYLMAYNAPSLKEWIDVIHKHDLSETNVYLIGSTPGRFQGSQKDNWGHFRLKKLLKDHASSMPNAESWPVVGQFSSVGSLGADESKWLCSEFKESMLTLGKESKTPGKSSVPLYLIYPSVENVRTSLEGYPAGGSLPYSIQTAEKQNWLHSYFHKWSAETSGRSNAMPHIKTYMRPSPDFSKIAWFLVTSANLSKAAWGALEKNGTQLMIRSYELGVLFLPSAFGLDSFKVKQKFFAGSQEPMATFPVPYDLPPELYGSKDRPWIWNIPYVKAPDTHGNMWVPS
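Here, a 5' biotin and 3' phosphotyrosine-FITC DNA oligonucleotide reports Tdp1 activity: intact substrate bridges AlphaScreen beads, while cleavage leaves a 3' phosphate and drops signal. All incubations at room temperature.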
miR-21 reporter = qHTS Assay for Modulators of miRNAs and/orActivators of miR-21; Potency, µM (series often up to 38.3 µM), for the others: at the top dose activity change, positive = activation, usual class: activators; AID 2288, 2010; HeLa miR-21 FLuc reporter, luciferase, 48 h; 340,000 tested, under 10 active;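 further: % of control where 0% means no effect; miR-21 action dims this reporter so a rising signal means less miR-21 action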
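HeLa miR-21-FLuc reporter line, endogenous miR-21; 2000 cells/well in DMEM/10% FBS; compound titration up to ~40uM final, 48 h, 37 degree Celsius; luciferase detection reagent, 15 min lysis, CCD luminescence.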
TDP1 cell CPT = qHTS for Inhibitors of human tyrosyl-DNA phosphodiesterase 1 (TDP1): qHTS in cells in presence of CPT; chicken DT40 Tdp1-/-;hTDP1 cells + 20 nM CPT, ATP luminescence, 48 h; Potency, µM (series often up to 46.2 µM), without a hit: at the highest dose activity change, negative = growth inhibition, usual class: inhibitors; 420,000 compounds, 12% hits; AID 686979, 2013; further: potency means the concentration at half of the fitted maximal effect; on the % scale 0 is the no-effect control and ±100 the full control effect; nearly all actives have a fitted effect of over 55% in size
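Cell growth measured by CellTiter-Glo luminescence after a minimum 48 h, 37 C compound exposure with 20 nM CPT in Tdp1-knockout DT40 cells stably expressing hTDP1, seeded 400/well; qHTS titration format.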
TDP1 cell noCPT = qHTS for Inhibitors of human tyrosyl-DNA phosphodiesterase 1 (TDP1): qHTS in cells in absence of CPT; DT40 Tdp1-/- hTDP1 cells, no CPT, ATP luminescence, 48 h; Potency, µM (top dose mostly 46.2 µM), without a hit: at the top dose activity change, negative = growth inhibition, usual class: inhibitors; 420,000 compounds, 15% hits; further: potency means the concentration at half of the fitted maximal effect; on the % scale 0 is the no-effect control and ±100 the full control effect; nearly all actives have a fitted effect of over 55% in size
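Readout: luminescence from CellTiter-Glo after 30 min in the dark at RT. Cells: DT40 Tdp1-/- with stable hTDP1, 400/well. Exposure: compounds alone, ≥48 hr, 37 °C.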
The depositor's hits bear a star; ? = inconclusive; . = not tested or not shown; [ ] = remark or other dose. An excerpt weighted towards active compounds, which were near 16% of everything screened. Unless noted, the call rests on the fitted dose curve; in most records, active means well fitted curve in the direction sought with a large enough effect; inconclusive means small, poorly fitted or top-dose-only effect, or another doubt; inactive means no such curve, though single readings can be large; an effect the other way counts as inactive or inconclusive.

SMILES | uPA surface inh | TDP1 inh | miR-21 reporter | TDP1 cell CPT | TDP1 cell noCPT
Cc1sc2c(c1C)C(c1ccc(C(C)(C)C)cc1)=NCC(=O)N2CC(=O)Nc1nccs1 | 1% | 7% | 4% | ? | ?
CC[N+]12CCC(CC1)C(=C(c1ccccc1)c1ccccc1)C2 | -7% | 5% | 1% | ? | 16µM*
CSCCC(c1nnnn1Cc1ccccc1)N1CCC(n2c(=O)[nH]c3ccccc32)CC1 (stereo unspecified) | . | . | . | 2.9µM* | 1.8µM*
CC(C)CNc1c2c(nc3ccccc13)CCC2 | -10% | . | ? | ? | 18µM*
Cc1cc(OCC(=O)N2CCN(CCc3ccncc3)CC2)ccc1Cl | . | 6% | -6% | ? | ?
Cn1c(-c2ccccc2)c(P(=S)(c2ccccc2)c2ccccc2)c2ccccc21 | . | 0% | . | . | .
COc1ccccc1N1CCN(C(=O)CCCn2c(=S)[nH]c3ccccc3c2=O)CC1 | . | . | . | 8.2µM* | 5.2µM*
COc1ccc(C(=O)C2CN(C)CC2c2ccc(Cl)cc2)cc1 (stereo unspecified) | -23% | 0% | 0% | 18µM* | ?
CN(C)CC(C(=O)Cc1ccccc1)c1ccccc1 (stereo unspecified) | ? | . | . | 0.92µM* | 0.65µM*
CC(C)CC1C(=O)N(Cc2cn(CC3CCCCC3)nn2)CCS(=O)(=O)N1Cc1ccc(-c2ccc(F)nc2)cc1 (stereo unspecified) | . | . | . | 21µM* | 18µM*
CCc1ccc(NC(=O)c2cccn(Cc3cccc([N+](=O)[O-])c3)c2=O)cc1 | . | -3% | -6% | -19% | 21µM*
c1ccc(CNC2CN3CCC2CC3)cc1 (stereo unspecified) | 7% | . | . | -1% | -17%
Cc1cccc(C(=O)NC(C(=O)Nc2nc(-c3ccccn3)cs2)C(C)C)c1 (stereo unspecified) | ? | 2% | 23% | 13µM* | 12µM*
O=Cc1c(C(=O)O)n(Cc2ccccc2F)c2ccccc12 | -1% | . | 1% | -26% | -4%
OCCNc1c2c(nc3ccccc13)CCCC2 | 2% | -2% | -8% | -8% | -32%
c1ccc(CNc2ncnc3nc[nH]c23)cc1 | 9% | 0% | -14% | ? | ?
CCOC(=O)[C@]12Cc3ccccc3[C@H]1N(Cc1ccccc1)C(=O)c1cc(F)c(F)cc12 | . | . | . | ? | 23µM*
CCCCC/C=C\C/C=C\C/C=C\C/C=C\CCCC(=O)OCCN | . | 9% | . | . | .
CCCCCCn1c(=O)c(C(=O)Nc2nnc(C)s2)c(O)c2ccccc21 | . | 1% | -2% | . | .
Cc1ccc(Cn2cccc(C(=O)Nc3ccc4c(c3)OCCO4)c2=O)cc1 | . | -3% | -21% | 21µM* | 16µM*
COc1ccc(-n2nnnc2C(c2cc3ccccc3o2)N2CCC(n3c(=O)[nH]c4ccccc43)CC2)cc1 (stereo unspecified) | . | . | . | ? | 23µM*
CCCCC/C=C\C/C=C\C/C=C\C/C=C\CCCC(=O)NC(C)C(=O)O (stereo unspecified) | . | 4% | . | . | .
COC(=O)C(O)(c1c(C)[nH]c2ccccc12)C(F)(F)F (stereo unspecified) | 8% | 0% | 0% | -8% | -14%
O=C(Cn1c(=O)oc2cc(S(=O)(=O)N3CCCC3)ccc21)Nc1cccc(C(F)(F)F)c1 | -3% | 5% | 0% | 13µM* | 15µM*
Cc1nc2ccccc2c(=O)n1-c1cc(F)ccc1F | 1% | -3% | 1% | -2% | -3%
SMILES | uPA surface inh | TDP1 inh | miR-21 reporter | TDP1 cell CPT | TDP1 cell noCPT
O=c1[nH]c2ccccc2n1C1CCN(C(c2cccs2)c2nnnn2Cc2ccccc2)CC1 (stereo unspecified) | . | . | . | 18µM* | 15µM*
CC1(C(=O)O)CC12c1ccccc1-c1ccccc12 (stereo unspecified) | 3% | . | . | 0% | -19%
Cc1cccc([N+](=O)[O-])c1 | 10% | 0% | . | 4% | -3%
CN1C(=O)/C(=C/C=C/c2ccco2)C(=O)NC1=S | -1% | . | -2% | ? | ?
CN1CC(C(=O)c2cccc(C(F)(F)F)c2)C(c2ccc(Cl)cc2)C1 (stereo unspecified) | -6% | . | 4% | 23µM* | ?
COC(=O)C1=C(c2ccc(-c3ccccc3)c(F)c2)C[C@@H]2CC[C@H]1N2C(=O)NC1Cc2ccccc2C1 | ? | 0% | . | ? | ?
CCOc1cc2c(cc1OCC)-n1cccc1C(c1ccc(F)cc1)NC2 (stereo unspecified) | -22% | . | 2% | ? | ?
Cc1cc(OCC(=O)O)c2c3c(c(=O)oc2c1)CCCC3 | 2% | 0% | -4% | 5% | -7%
O=C1CCC[C@H]2[C@@H]3CCCN4CCC[C@H](CN12)[C@H]34 | . | 6% | . | . | .
CC1CC2(C)C(=CC1=O)CCC1C3CCC(C)(O)C3(C)CC3OC312 (stereo unspecified) | 1% | . | . | ? | ?
CN(C)[C@@H]1C(=O)C(C(N)=O)=C(O)[C@]2(O)C(=O)C3=C(O)c4c(O)ccc(Cl)c4[C@](C)(O)[C@H]3C[C@@H]12 | . | -11%[56.1 µM] | . | . | .
CCCC[C@@H](CNC)NC[C@H](Cc1ccc(O)cc1)NCCc1ccc(OCC)cc1 | ? | . | ? | 5.2µM* | 3.3µM*
CC(C)(C)OC(=O)N1CCC(c2c(C(=O)N3CCN(Cc4ccccc4)CC3)cnn2-c2ccc(Cl)cc2)CC1 | . | 4% | 6% | 26µM* | 21µM*
O=C(c1c[nH]c(C(=O)C(Cl)(Cl)Cl)c1)c1ccccc1Cl | 3% | -1% | -3% | ? | ?
COc1ccc(-n2c(-c3ccco3)nc3ccccc3c2=O)cc1 | -4% | 5% | -1% | ? | 23µM*
Cc1cc(OCC(=O)N2CCC(C(N)=O)CC2)c2c3c(c(=O)oc2c1)CCCC3 | 10% | . | 3% | 23µM* | -27%
CN(C)C1C(=O)C(C(N)=O)=C(O)[C@@]2(O)C(=O)C3=C(O)c4c(O)ccc(Cl)c4[C@](C)(O)C3CC12 (stereo partly specified) | . | ? | . | 16µM* | 18µM*
O=C(CCc1ccccc1)N1C[C@H]2C[C@@H](C1)c1cccc(=O)n1C2 | 14% | . | 0% | 9% | 0%
